# Results: publication PMC7862700, “An all-to-all approach to the identification of sequence-specific readers for epigenetic DNA modifications on cytosine”
# Legend:
# Experiment in all cases: DAPPL (digital affinity profiling via proximity ligation, sequencing); 10 mM Tris-HCl pH 7.5, 50 mM NaCl, 1 mM DTT, 4% glycerol, room temperature, 30 min; GST-TFs on glutathione beads, 16-mer random dsDNA library, 0.1% formaldehyde crosslink after washing; high values mean tight binding
# FLI1 = biological target: T1, FLI1 (Homo sapiens, UniProt Q01543 1-452); conditions: protein: recombinant; tags: N-terminal GST; dsDNA, one strand shown
# T1 sequence: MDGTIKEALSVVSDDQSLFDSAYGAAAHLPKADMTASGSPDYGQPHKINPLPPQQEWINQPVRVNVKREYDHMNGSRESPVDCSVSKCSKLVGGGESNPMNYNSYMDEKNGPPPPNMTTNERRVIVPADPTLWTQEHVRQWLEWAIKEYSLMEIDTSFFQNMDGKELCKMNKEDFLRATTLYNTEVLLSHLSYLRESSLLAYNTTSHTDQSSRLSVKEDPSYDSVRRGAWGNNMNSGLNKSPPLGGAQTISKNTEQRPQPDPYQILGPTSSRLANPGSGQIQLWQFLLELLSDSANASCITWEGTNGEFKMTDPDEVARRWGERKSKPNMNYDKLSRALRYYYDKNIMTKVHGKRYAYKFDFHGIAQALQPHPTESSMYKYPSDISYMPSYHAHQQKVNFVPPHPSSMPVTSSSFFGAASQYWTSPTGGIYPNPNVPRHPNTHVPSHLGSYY
# Procedure, shortened: (§1)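 Human transcription factors fused to GST were expressed in yeast, captured on glutathione beads, given DNA barcodes and pooled with a GST-only negative control. Pools were incubated with 200 nmole of a 16-mer random double-stranded DNA library in Tris/NaCl/DTT/glycerol buffer at room temperature for 30 min. They were then washed, crosslinked with 0.1% formaldehyde, proximity-ligated (BsaI/T4 ligase, 1 h, 37 °C), PCR-amplified and sequenced on an Illumina NextSeq500. Binding signal is each 6-mer's read frequency for a factor divided by its frequency for the GST control.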
# ELK1 = biological target: T2, ELK1 (Homo sapiens, UniProt P19419 1-428); conditions: protein: recombinant; tags: N-terminal GST; dsDNA, one strand shown
# T2 sequence: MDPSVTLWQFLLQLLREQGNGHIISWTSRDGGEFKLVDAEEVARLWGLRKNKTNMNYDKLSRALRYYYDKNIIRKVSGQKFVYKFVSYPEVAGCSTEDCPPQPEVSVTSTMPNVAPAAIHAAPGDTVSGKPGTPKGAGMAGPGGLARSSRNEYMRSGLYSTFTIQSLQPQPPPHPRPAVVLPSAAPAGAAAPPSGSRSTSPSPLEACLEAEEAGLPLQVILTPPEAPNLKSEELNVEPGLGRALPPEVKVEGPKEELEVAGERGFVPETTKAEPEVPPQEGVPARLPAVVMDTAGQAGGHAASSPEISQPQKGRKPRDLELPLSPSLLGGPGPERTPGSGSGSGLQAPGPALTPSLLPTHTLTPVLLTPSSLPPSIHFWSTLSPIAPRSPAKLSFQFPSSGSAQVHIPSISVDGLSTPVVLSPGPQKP
# Procedure, shortened: as §1
# GABPA = biological target: T3, GABPA (Homo sapiens, UniProt Q06546 1-454); conditions: protein: recombinant; tags: N-terminal GST; dsDNA, one strand shown
# T3 sequence: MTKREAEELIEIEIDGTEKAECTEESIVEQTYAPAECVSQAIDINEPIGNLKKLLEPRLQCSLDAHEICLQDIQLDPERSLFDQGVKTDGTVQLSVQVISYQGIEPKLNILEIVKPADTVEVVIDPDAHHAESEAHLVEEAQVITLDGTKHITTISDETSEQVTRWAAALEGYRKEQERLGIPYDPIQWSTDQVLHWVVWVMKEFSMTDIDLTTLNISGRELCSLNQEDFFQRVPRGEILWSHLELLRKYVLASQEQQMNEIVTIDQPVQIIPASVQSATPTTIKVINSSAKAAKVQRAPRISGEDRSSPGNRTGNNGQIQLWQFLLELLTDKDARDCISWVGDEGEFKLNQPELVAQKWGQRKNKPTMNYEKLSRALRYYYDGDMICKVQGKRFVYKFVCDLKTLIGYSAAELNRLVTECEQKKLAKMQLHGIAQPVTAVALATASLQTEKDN
# Procedure, shortened: as §1
# ERG = biological target: T4, ERG (Homo sapiens, UniProt P11308 1-479); conditions: protein: recombinant; tags: N-terminal GST; dsDNA, one strand shown
# T4 sequence: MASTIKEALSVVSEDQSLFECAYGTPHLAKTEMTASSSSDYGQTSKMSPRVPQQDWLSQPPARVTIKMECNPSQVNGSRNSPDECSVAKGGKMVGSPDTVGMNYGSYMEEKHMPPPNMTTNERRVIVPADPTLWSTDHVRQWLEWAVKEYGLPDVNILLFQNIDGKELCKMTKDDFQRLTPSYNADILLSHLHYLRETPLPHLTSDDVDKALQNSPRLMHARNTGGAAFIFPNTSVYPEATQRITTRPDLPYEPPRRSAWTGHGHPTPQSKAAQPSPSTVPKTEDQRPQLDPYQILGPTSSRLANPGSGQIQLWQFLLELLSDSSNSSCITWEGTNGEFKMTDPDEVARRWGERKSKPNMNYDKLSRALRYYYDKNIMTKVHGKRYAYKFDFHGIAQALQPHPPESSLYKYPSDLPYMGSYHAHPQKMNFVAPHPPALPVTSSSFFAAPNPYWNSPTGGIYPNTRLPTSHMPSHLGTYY
# Procedure, shortened: as §1
# ELF1 = ELF1 (Homo sapiens, UniProt P32519 1-619); conditions: protein: recombinant; tags: N-terminal GST; dsDNA, one strand shown
# Procedure, shortened: as §1
# EHF = biological target: T5, EHF (Homo sapiens, UniProt Q9NZC4 1-300); conditions: protein: recombinant; tags: N-terminal GST; dsDNA, one strand shown
# T5 sequence: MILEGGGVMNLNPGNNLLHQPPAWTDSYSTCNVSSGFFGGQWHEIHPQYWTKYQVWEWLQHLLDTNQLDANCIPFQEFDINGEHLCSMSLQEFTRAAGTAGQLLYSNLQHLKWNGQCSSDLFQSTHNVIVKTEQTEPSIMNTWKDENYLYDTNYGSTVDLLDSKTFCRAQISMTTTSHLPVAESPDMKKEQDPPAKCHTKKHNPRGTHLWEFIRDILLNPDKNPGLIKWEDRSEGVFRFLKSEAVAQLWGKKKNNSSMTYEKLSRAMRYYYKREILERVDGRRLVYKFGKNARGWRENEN
# Procedure, shortened: as §1
# SPI1 = SPI1 (Homo sapiens, UniProt P17947 1-270); conditions: protein: recombinant; tags: N-terminal GST; dsDNA, one strand shown
# Procedure, shortened: as §1
# SPIB = SPIB (Homo sapiens, UniProt Q01892 1-262); conditions: protein: recombinant; tags: N-terminal GST; dsDNA, one strand shown
# Procedure, shortened: as §1
# ELK3 = biological target: T6, ELK3 (Homo sapiens, UniProt P41970 1-407); conditions: protein: recombinant; tags: N-terminal GST; dsDNA, one strand shown
# T6 sequence: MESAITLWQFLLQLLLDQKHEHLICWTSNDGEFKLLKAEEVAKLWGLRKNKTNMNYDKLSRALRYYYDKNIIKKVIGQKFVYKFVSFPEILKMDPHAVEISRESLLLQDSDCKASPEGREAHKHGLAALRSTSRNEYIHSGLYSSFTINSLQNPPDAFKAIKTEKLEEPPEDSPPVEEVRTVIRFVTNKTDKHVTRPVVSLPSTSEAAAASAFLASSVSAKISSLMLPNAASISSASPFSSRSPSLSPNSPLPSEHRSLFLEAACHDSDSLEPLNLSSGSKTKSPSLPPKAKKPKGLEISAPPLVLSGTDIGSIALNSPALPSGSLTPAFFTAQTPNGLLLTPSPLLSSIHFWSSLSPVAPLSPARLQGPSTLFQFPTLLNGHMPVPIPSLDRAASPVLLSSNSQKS
# Procedure, shortened: as §1
# FEV = biological target: T7, FEV (Homo sapiens, UniProt Q99581 1-238); conditions: protein: recombinant; tags: N-terminal GST; dsDNA, one strand shown
# T7 sequence: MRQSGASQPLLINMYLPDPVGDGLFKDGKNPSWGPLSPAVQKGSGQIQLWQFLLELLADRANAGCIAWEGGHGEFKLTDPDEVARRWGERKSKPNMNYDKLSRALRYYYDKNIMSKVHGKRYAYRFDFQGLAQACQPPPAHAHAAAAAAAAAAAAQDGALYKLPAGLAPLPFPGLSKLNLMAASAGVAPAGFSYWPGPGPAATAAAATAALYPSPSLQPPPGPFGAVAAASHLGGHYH
# Procedure, shortened: as §1
# ETV5 = ETV5 (Homo sapiens, UniProt P41161 1-510); conditions: protein: recombinant; tags: N-terminal GST; dsDNA, one strand shown
# Procedure, shortened: as §1
# HSF1 = HSF1 (Homo sapiens, UniProt Q00613 1-529); conditions: protein: recombinant; tags: N-terminal GST; chain copies: 3; dsDNA, one strand shown
# Procedure, shortened: as §1
# SPIC = biological target: T8, SPIC (Homo sapiens, UniProt Q8N5J4 1-248); conditions: protein: recombinant; tags: N-terminal GST; dsDNA, one strand shown
# T8 sequence: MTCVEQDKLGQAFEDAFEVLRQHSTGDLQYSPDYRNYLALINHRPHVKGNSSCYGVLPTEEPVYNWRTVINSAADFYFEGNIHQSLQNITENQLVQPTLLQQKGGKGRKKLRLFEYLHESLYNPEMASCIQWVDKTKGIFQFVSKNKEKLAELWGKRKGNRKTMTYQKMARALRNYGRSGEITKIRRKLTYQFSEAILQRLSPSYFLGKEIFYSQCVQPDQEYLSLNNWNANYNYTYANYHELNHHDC
# Procedure, shortened: as §1
# ELF4 = ELF4 (Homo sapiens, UniProt Q99607 1-663); conditions: protein: recombinant; tags: N-terminal GST; dsDNA, one strand shown
# Procedure, shortened: as §1
# ELK4 = biological target: T9, ELK4 (Homo sapiens, UniProt P28324-2 1-405); conditions: protein: recombinant; tags: N-terminal GST; dsDNA, one strand shown
# T9 sequence: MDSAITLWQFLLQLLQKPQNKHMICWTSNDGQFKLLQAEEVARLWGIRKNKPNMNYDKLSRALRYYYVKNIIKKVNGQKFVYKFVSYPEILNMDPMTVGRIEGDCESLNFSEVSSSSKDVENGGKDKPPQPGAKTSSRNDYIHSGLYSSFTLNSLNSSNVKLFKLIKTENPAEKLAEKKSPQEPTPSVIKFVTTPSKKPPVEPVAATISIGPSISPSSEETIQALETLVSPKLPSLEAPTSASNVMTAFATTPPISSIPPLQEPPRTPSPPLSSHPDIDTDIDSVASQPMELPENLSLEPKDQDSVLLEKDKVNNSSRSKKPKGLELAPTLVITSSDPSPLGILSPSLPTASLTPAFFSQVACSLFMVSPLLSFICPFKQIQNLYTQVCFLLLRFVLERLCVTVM
# Procedure, shortened: as §1
# ETV2 = biological target: T10, ETV2 (Homo sapiens, UniProt O00321 1-342); conditions: protein: recombinant; tags: N-terminal GST; dsDNA, one strand shown
# T10 sequence: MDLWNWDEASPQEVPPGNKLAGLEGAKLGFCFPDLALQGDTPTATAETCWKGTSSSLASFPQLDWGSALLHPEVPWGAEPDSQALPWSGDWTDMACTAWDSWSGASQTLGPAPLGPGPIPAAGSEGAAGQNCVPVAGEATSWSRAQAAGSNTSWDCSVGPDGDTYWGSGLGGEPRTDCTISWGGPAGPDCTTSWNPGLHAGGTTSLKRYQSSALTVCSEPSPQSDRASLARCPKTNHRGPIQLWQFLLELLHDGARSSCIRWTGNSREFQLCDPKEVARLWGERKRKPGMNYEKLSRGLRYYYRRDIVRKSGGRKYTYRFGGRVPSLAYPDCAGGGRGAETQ
# Procedure, shortened: as §1
# ELF3 = biological target: T11, ELF3 (Homo sapiens, UniProt P78545 1-371); conditions: protein: recombinant; tags: N-terminal GST; dsDNA, one strand shown
# T11 sequence: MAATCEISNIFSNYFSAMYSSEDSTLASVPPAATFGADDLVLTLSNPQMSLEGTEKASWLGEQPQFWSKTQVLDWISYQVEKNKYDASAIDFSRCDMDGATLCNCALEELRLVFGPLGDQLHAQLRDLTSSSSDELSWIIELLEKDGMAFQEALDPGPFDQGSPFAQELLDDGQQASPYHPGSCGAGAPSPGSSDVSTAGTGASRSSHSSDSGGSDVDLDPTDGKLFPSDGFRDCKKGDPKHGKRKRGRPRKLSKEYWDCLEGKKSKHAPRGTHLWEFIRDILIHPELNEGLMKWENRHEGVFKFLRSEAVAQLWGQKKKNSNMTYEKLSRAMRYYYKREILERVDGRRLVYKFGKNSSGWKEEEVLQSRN
# Procedure, shortened: as §1
# CRX = CRX (Homo sapiens, UniProt O43186 1-299); conditions: protein: recombinant; tags: N-terminal GST; dsDNA, one strand shown
# Procedure, shortened: as §1
# ETV1 = ETV1 (Homo sapiens, UniProt P50549 1-477); conditions: protein: recombinant; tags: N-terminal GST; dsDNA, one strand shown
# Procedure, shortened: as §1
# ETV5, sequence (P41161 whole entry): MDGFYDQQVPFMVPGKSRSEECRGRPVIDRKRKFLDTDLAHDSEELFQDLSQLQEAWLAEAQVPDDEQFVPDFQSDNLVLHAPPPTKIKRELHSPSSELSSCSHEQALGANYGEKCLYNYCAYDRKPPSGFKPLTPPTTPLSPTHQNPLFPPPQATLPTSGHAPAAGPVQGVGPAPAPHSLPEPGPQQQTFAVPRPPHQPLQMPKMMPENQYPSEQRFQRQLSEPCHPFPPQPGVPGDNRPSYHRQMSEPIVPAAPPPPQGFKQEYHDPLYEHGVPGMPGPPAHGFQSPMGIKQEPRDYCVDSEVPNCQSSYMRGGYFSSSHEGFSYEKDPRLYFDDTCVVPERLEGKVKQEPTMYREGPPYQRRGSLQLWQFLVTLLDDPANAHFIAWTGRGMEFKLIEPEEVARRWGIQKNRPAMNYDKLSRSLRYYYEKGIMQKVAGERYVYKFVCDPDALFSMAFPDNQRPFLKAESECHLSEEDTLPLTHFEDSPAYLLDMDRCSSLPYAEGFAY
# HSF1, sequence (Q00613 whole entry): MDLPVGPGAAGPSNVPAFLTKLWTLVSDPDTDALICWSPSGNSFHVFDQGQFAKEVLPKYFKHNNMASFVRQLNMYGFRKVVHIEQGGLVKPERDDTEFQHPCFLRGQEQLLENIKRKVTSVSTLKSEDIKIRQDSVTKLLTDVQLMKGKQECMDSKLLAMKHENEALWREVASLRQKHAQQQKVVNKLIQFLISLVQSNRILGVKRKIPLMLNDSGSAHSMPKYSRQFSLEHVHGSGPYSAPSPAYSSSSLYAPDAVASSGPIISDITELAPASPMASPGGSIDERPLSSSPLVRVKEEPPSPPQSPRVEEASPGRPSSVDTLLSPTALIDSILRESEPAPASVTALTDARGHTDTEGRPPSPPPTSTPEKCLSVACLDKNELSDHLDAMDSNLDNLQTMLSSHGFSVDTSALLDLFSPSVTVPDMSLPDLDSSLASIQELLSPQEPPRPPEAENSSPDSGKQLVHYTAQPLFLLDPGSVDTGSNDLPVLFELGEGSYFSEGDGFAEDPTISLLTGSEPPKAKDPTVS
# ELF4, sequence (Q99607 whole entry): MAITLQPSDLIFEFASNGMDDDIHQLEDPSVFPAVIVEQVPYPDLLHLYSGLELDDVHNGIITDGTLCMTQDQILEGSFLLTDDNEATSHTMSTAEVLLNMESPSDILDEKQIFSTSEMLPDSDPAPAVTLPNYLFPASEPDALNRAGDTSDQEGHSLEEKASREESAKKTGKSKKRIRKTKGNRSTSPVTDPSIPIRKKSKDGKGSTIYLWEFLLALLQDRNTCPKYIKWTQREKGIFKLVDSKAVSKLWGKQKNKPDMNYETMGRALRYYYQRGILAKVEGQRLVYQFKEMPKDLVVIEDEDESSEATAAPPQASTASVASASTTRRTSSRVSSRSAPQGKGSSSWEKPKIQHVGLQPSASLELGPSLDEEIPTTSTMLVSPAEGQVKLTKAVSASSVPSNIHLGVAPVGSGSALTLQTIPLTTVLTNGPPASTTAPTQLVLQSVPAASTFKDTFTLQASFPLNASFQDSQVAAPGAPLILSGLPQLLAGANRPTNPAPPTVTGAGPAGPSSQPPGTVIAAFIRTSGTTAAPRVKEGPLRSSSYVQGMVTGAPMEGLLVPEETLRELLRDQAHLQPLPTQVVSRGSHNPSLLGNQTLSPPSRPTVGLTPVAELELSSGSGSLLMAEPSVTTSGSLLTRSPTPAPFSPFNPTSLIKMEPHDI
# SPIB, sequence (Q01892 whole entry): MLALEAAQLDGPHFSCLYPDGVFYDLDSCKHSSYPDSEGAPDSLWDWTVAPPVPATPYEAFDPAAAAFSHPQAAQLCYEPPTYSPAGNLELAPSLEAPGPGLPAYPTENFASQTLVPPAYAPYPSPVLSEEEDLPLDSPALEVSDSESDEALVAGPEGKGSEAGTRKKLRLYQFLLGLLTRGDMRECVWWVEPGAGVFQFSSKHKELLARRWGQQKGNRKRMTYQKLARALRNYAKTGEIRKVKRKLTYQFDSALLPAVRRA
# CRX, sequence (O43186 whole entry): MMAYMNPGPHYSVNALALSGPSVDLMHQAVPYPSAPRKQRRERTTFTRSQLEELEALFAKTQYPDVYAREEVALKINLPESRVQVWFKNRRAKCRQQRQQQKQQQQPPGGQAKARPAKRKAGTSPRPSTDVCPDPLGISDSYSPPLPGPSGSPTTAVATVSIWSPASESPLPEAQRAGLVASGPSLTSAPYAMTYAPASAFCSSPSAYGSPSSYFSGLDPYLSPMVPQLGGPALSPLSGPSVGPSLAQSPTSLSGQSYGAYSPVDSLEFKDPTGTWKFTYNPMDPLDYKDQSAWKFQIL
# ETV1, sequence (P50549 whole entry): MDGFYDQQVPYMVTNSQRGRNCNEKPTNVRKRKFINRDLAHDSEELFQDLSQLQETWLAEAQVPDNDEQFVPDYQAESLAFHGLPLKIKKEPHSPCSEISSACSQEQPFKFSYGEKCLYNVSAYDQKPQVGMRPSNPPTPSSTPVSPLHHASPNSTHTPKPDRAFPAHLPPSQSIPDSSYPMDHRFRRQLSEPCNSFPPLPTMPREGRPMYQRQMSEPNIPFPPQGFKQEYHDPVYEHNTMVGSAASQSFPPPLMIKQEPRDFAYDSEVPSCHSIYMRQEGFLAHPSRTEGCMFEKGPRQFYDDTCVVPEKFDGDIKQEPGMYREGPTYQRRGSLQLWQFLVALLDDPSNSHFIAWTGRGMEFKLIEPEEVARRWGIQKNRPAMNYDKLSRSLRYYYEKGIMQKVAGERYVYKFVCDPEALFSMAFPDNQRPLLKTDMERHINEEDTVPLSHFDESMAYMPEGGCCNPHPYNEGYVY
# ELF1, sequence (P32519 whole entry): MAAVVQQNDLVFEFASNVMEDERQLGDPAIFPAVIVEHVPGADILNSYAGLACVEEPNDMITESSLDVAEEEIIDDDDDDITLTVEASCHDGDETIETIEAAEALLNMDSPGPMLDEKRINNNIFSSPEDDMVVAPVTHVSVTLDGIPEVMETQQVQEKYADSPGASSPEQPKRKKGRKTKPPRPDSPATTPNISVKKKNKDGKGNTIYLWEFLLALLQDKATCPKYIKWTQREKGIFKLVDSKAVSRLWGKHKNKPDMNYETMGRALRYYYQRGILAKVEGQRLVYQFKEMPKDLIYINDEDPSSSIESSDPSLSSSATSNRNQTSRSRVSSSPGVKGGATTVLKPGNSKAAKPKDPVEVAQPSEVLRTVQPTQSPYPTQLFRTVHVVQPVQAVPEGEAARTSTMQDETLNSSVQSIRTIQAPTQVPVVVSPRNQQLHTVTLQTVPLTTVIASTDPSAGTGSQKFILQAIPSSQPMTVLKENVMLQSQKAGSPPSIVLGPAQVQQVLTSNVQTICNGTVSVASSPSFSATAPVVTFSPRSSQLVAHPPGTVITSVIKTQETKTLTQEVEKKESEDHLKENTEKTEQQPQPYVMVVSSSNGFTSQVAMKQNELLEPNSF
sequence,measurement,setting,value
TTTTCA,binding signal,FLI1,"1.12 fold enrichment (6-mer frequency, TF over GST control)"
same,binding signal,ELK1,"1.19 fold enrichment (6-mer frequency, TF over GST control)"
same,binding signal,GABPA,"1.3 fold enrichment (6-mer frequency, TF over GST control)"
same,binding signal,ERG,"1.17 fold enrichment (6-mer frequency, TF over GST control)"
same,binding signal,ELF1,"1.18 fold enrichment (6-mer frequency, TF over GST control)"
same,binding signal,EHF,"1.22 fold enrichment (6-mer frequency, TF over GST control)"
same,binding signal,SPI1,"1.29 fold enrichment (6-mer frequency, TF over GST control)"
same,binding signal,SPIB,"1.27 fold enrichment (6-mer frequency, TF over GST control)"
same,binding signal,ELK3,"1.09 fold enrichment (6-mer frequency, TF over GST control)"
same,binding signal,FEV,"1.17 fold enrichment (6-mer frequency, TF over GST control)"
same,binding signal,ETV5,"1.2 fold enrichment (6-mer frequency, TF over GST control)"
same,binding signal,HSF1,"1.14 fold enrichment (6-mer frequency, TF over GST control)"
same,binding signal,SPIC,"1.22 fold enrichment (6-mer frequency, TF over GST control)"
same,binding signal,ELF4,"1.27 fold enrichment (6-mer frequency, TF over GST control)"
same,binding signal,ELK4,"1.2 fold enrichment (6-mer frequency, TF over GST control)"
same,binding signal,ETV2,"1.24 fold enrichment (6-mer frequency, TF over GST control)"
same,binding signal,ELF3,"1.31 fold enrichment (6-mer frequency, TF over GST control)"
same,binding signal,CRX,"1.28 fold enrichment (6-mer frequency, TF over GST control)"
same,binding signal,ETV1,"1.22 fold enrichment (6-mer frequency, TF over GST control)"
